Results: PubChem BioAssay (NCATS)
Where “and” joins values, the source holds several entries; their conditions need not be identical. Equal values may be shown once. Results filed as inconclusive are left out. A call without a number means that no potency is given here. Calls of active or inactive are those of the source. Unless noted, calls come from the whole dose curve; as a rule, active = well fitted curve in the direction sought with a large enough effect; inconclusive = small, poorly fitted or top-dose-only effect, or another doubt; inactive = no such curve, though single readings can be large; an effect the other way counts as inactive or inconclusive.

How the values were obtained:
[1] = AP1 Signaling Pathway (AID 357; active = well fitted curve in either direction with a large enough effect, not every such curve was filed as active;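 note: ME-180 reporter cells stimulated with EGF at its EC50 level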)
Summary of the method: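 Beta-lactamase reporter under AP-1 response element, ME-180 background. Stimulus: EC50 EGF. Compound exposure 5 h, 37 °C. Detection: CCF4, 2.5 h RT, 460/530 nm. Values: AC50 from titration.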

[2] = molecular target: Cytochrome P450 1A2 (Homo sapiens) (UniProt P05177); test: p450-cyp1a2 (AID 410; calls by dose curve; note: potency is the fitted concentration of half-maximal effect)
Summary of the method: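 Luminescent demethylation readout: Luciferin-ME (100uM, equal to Km) turned over by 20nM CYP1A2 for 60 min at room temperature after NADPH regeneration addition, following 10 min compound preincubation. Normalization used 57 uM furafylline as full inhibition.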

[3] = molecular target: Glucocorticoid receptor (Homo sapiens) (UniProt P04150); test: GR-GFP Redistribution (AID 450;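 active = compounds whose dose series gives a full or clear partial fitted curve of increased nuclear translocation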; note: potency is the fitted concentration of half-maximal effect); conditions: U2OS GR-GFP nuclear translocation, laser cytometry, 2 h
[4] = molecular target: Glucocorticoid receptor (Homo sapiens) (UniProt P04150); test: GR-EFC Redistribution (AID 451; calls by dose curve; note: potency is the fitted concentration of half-maximal effect); conditions: CHO-K1 GR-EFC translocation, beta-gal luminescence, 2 h
Summary of the method: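 CHO-K1 cells stably expressing nuclear-localized β-gal enzyme acceptor and GR fused C-terminally to the enzyme donor fragment; ligand-driven nuclear translocation restores β-gal by complementation. Compounds titrated up to 46 uM final, 2 h at 37 °C; luminescence read.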

[5] = molecular target: Mitogen-activated protein kinase 10 (Mus musculus) (UniProt Q61831); test: JNK3 AlphaScreen Assay (AID 530; active = well fitted curve in either direction with a large enough effect, not every such curve was filed as active;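 note: kinase came from lysate of stimulated human HepG2 cells; signal reports phosphorylation of biotinylated GST-cJun 1-79 at Ser73 with 10 µM ATP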)
Summary of the method: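 Phosphorylation of biotinylated GST-cJun(1-79) at Ser73 is measured by AlphaScreen proximity luminescence. Enzyme is JNK3 in HepG2 lysates activated with interleukin-1beta and tumor necrosis factor alpha; ATP is 10 uM final.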

[6] = molecular target: 3',5'-cyclic-AMP phosphodiesterase 4B (Homo sapiens) (UniProt Q07343); test: qHTS Assay for Inhibitors of PDE-IV (AID 607; active = well fitted activation curve with a large enough effect in the main read-out, with a control signal flat, not every such curve was filed as active)
Summary of the method: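 ACTOne HEK293 cells carry a modified cAMP-gated CNG channel and express endogenous PDE4; plated 1000 cells/well, compounds up to 22.9 uM final. Membrane-potential dye fluorescence (ex 535/em 590) was read; parental cells received 10 uM forskolin + 100 uM RO 20-1724.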

[7] = molecular target: Cytochrome P450 3A4 (Homo sapiens) (UniProt P08684); test: qHTS Assay for Inhibitors and Substrates of Cytochrome P450 3A4 (AID 884); note: nearly all actives have a fitted effect of over 50% in size
Summary of the method: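 Luminescent readout of luciferin produced by CYP3A4 (20 nM) dealkylation of Luciferin-PPXE, 25 uM (its KM). NADPH-driven reaction ran 60 min at RT after 10 min compound preincubation; data scaled to 57 uM ketoconazole as 100% inhibition.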

[8] = molecular target: Cytochrome P450 3A4 (Homo sapiens) (UniProt P08684); test: qHTS Assay for Activators of Cytochrome P450 3A4 (AID 885); note: nearly all actives have a fitted effect of over 65% in size
Summary of the method: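 CYP3A4 activity: Luciferin-PPXE O-dealkylation, 25uM substrate, 200mM KPO4, RT throughout. Read-out is luciferase luminescence; higher values reflect activation.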

[9] = molecular target: Cytochrome P450 2D6 (Homo sapiens) (UniProt P10635); test: qHTS Assay for Inhibitors and Substrates of Cytochrome P450 2D6 (AID 891); note: potency is the fitted concentration of half-maximal effect; nearly all actives have a fitted effect of over 60% in size
Summary of the method: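 Luminescent read-out of luciferin formed by 5 nM human CYP2D6 demethylating 30 uM Luciferin-ME EGE (Km level) over 60 min at room temperature after NADPH regeneration addition. Data normalized to full inhibition by 1.43 uM quinidine.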

[10] = Confirmation and Secondary Assay for Modulators of Hemoglobin Beta Chain Splicing at IVS2 654 locus (AID 910);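 note: per-well total GFP intensity by laser scanning cytometry after 2-day treatment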
Summary of the method: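 HeLa cells stably carrying EGFP interrupted by mutant beta-globin IVS2-654 intron (CMV-driven) were treated with compound for 2 days at 37C; corrected splicing was scored as total peak GFP intensity per well (488 nm excitation, 500-520 nm emission).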

[11] = qHTS Assay for Identification of Small Molecule Agonists for Hypoxia Response Element Signaling Pathway (AID 914; active = well fitted activation curve with a large enough effect in the signal ratio, with a control signal flat, not every such curve was filed as active; the % refers to the signal ratio; note: potency is the fitted concentration of half-maximal effect); conditions: ME-180 (cervical carcinoma) HRE-bla reporter, beta-lactamase ratio, CoCl2, 17 h; activation: stronger effect = higher value
Summary of the method: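 Cells were plated overnight, pin-dosed with compound in a titration series, co-stimulated with EC50 CoCl2 and incubated 17 hours at 37 degrees Celsius. CCF4 substrate was then loaded, and AC50 values came from the 460nm/530nm ratio.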

[12] = Confirmation and Secondary Assay for Modulators of Hemoglobin Beta Chain Splicing at IVS2 705 locus (AID 930);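 note: HeLa cells stably expressing the EGFP-705 splicing reporter; GFP fluorescence per well restored by corrected splicing of the IVS2-705 intron in EGFP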
Summary of the method: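 Splice-correction reporter: EGFP cDNA split by beta-globin intron 2 bearing the 705 mutation, stably in HeLa. Compound incubation 2 days, 37C; fluorescent objects 5-250 µm summed per well.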

[13] = qHTS Assay for Lipid Storage Modulators (AID 1519; calls by dose curve); conditions: Drosophila S3 cells, BODIPY lipid droplet/cell ratio, laser cytometry, cells loaded with oleic acid
Summary of the method: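 Cells seeded at 5,000 per well were treated with compounds over a concentration series and loaded with oleic acid (400 uM, as added). Lipid droplet fluorescence (488 nm excitation, 500-530 nm channel) was read by laser-scanning cytometry and normalized to 20 uM Triacsin C.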

[14] = molecular target: Ubiquitin carboxyl-terminal hydrolase 1 (Homo sapiens) (UniProt O94782); test: Inhibitors of USP1/UAF1: Pilot qHTS (AID 504865);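 note: rhodamine fluorescence freed from ubiquitin-rhodamine substrate followed over time; top concentration of the series differs between compounds; nearly all actives have a fitted effect of over 35% in size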
Summary of the method: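 In 50mM HEPES pH 7.8 containing 0.5mM EDTA, 1mM TCEP, 0.1 mg/ml BSA and 0.01% Tween-20, 1nM USP1/UAF1 is exposed to compound for 15 min, then Ub-Rho (150nM final) is added and fluorescence is read over time.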

[15] = molecular target: DNA dC->dU-editing enzyme APOBEC-3G (Homo sapiens) (UniProt Q9HC16); test: qHTS for inhibitors of Vif-A3G interactions: Validation (AID 588379)
Summary of the method: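 Yellow fluorescence (Ex 488, Em 500-530) of Vif-coexpressing HeLa A3G-eYFP cells, scanned by Acumen cytometer, reports blocked A3G degradation. Cells plated at 700/well overnight at 37 deg C before compound addition, then a further overnight compound incubation at 37 deg C.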

[16] = system: Zika virus NS2B-NS3 protease; test: Primary screen GU AMC qHTS for Zika virus inhibitors (AID 1347154); note: potency is the fitted concentration of half-maximal effect; nearly all actives have a fitted effect of over 70% in size
Summary of the method: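 Unlinked Zika NS2B hydrophilic domain/NS3 protease domain noncovalent complex (25 nM final) in 10 mM Tris-HCl pH 8.0, 0.01% Tween 20, with AMC peptide substrate. Fluorescence (ex 340, em 450 nm) change over 15 min, room temperature; percent inhibition fitted to 4-parameter Hill equation.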

[17] = system: Zika virus NS2B-NS3 protease (linked construct); test: Primary screen NINDS Rhodamine qHTS for Zika virus inhibitors (AID 1347160); note: nearly all actives have a fitted effect of over 55% in size
Summary of the method: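 Aprotinin served as in-plate control. Conditions: 25 nM linked NS2B-NS3, pH 8.0 Tris buffer, titrated compounds, 15 min preincubation and 15 min reaction with 1.5 microM Rhod110 substrate at room temperature.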

[18] = OV-KATE Cancer Cell Toxicity qHTS against the NCATS CANVASS Library (AID 1347345)
Summary of the method: (§1)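 Step one: seed 1000 cells per well. Step two: incubate 4 h. Step three: add test compounds in 11 concentrations. Step four: culture 72 h, then add CellTiter-Glo and record luminescence after 15min.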

[19] = SW1088 Cancer Cell Toxicity qHTS against the NCATS CANVASS Library (AID 1347350); note: nearly all actives have a fitted effect of over 75% in size
Summary of the method: as §1

[20] = U-118MG Cancer Cell Toxicity qHTS against the NCATS CANVASS Library (AID 1347351)
Summary of the method: as §1

[21] = COV-362 Cancer Cell Toxicity qHTS against the NCATS CANVASS Library (AID 1347352)
Summary of the method: (§2)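 Toxicity was measured as CellTiter-Glo luminescence after 72 h exposure to an 11-point compound series. Compound was added to 1000 cells/well 4 h after seeding.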

[22] = A2780 Cisplatin Sensitive Ovarian Cancer Cell Toxicity qHTS against the NCATS CANVASS Library (AID 1347353); note: nearly all actives have a fitted effect of over 60% in size
Summary of the method: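 Cisplatin-sensitive A2780 ovarian cells (750/well) received compound in 11 concentrations, and were incubated 72 h at 37 °C. ATP content was measured by ATPLite luminescence; bortezomib served as control.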

[23] = UWB1.289-WTBRCA1 Cancer Cell Toxicity qHTS against the NCATS CANVASS Library (AID 1347354)
Summary of the method: as §2

Chain of Cytochrome P450 3A4 (Homo sapiens) (P08684 whole entry, looked up): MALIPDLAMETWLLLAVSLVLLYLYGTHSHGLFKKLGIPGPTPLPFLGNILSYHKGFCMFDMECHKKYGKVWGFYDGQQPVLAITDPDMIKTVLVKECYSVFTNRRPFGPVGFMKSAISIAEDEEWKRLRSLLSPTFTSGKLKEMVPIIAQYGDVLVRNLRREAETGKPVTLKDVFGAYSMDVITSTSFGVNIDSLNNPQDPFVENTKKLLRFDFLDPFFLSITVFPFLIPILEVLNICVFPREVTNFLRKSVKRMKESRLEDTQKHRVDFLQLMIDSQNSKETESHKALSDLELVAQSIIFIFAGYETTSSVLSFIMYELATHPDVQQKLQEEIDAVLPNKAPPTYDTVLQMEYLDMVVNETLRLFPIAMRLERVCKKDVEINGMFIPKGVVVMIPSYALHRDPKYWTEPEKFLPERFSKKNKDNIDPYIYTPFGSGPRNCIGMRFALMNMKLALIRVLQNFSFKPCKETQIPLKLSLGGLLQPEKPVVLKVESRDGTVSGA
Chain of Glucocorticoid receptor (Homo sapiens) (P04150 whole entry, looked up, the tested form may be a part): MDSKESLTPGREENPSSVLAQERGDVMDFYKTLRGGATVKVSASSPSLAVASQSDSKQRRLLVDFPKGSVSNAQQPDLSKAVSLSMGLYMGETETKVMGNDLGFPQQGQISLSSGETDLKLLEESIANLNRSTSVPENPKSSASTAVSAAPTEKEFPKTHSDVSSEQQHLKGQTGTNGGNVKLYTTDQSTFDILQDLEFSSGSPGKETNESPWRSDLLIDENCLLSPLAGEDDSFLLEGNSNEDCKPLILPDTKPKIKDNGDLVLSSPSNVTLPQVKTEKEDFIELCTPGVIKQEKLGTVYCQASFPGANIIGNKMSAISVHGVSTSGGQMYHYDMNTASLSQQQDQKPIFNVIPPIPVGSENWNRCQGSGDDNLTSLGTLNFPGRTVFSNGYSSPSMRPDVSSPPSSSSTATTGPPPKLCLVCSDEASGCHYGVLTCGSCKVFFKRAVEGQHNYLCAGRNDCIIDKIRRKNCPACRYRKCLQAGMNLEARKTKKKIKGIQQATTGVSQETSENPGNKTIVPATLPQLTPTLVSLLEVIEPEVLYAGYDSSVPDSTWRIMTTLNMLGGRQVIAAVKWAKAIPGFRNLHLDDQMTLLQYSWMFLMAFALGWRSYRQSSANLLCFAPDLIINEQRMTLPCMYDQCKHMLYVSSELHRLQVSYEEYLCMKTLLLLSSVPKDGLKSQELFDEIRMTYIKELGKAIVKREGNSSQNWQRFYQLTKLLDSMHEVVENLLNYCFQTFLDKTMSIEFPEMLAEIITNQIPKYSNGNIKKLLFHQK
Chain of Cytochrome P450 1A2 (Homo sapiens) (P05177 whole entry, looked up): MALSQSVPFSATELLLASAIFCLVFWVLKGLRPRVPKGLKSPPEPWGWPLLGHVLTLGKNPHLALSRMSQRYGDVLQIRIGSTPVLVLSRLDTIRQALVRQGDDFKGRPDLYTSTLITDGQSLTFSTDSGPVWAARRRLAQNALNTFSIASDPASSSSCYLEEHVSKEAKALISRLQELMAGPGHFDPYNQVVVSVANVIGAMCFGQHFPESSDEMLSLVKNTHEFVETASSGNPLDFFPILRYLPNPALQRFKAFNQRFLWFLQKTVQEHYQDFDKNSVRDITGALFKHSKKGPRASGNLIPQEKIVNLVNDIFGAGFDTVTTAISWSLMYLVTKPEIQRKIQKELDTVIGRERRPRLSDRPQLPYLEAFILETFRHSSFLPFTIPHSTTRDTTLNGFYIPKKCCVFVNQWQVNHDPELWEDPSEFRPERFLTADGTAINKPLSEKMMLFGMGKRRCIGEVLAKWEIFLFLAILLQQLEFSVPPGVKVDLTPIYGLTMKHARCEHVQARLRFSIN
Chain of Cytochrome P450 2D6 (Homo sapiens) (P10635 whole entry, looked up): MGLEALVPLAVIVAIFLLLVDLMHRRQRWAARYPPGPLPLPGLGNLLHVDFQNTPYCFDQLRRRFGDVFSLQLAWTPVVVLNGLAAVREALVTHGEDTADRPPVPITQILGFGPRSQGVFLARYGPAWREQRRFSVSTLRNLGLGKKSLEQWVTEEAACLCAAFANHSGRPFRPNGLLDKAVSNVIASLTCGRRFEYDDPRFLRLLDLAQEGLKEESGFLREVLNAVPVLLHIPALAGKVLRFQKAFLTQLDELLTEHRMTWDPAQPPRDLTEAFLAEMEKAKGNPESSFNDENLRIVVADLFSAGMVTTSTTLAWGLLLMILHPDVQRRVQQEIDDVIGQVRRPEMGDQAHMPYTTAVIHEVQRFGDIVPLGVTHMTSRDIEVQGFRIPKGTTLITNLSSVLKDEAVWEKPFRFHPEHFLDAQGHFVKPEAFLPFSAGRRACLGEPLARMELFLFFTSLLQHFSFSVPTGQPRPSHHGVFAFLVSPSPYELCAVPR
Chain of DNA dC->dU-editing enzyme APOBEC-3G (Homo sapiens) (Q9HC16 whole entry, looked up): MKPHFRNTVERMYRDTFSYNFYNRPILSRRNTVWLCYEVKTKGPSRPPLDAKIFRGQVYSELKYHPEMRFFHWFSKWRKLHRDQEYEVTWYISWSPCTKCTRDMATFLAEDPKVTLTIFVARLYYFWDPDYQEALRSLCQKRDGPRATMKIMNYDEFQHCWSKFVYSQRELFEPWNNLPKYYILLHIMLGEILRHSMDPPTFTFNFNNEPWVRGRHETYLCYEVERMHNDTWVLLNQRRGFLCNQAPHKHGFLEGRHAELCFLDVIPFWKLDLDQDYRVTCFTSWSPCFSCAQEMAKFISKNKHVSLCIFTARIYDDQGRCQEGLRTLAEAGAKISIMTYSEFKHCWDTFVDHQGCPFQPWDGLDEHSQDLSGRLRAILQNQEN
Chain of 3',5'-cyclic-AMP phosphodiesterase 4B (Homo sapiens) (Q07343 whole entry, looked up): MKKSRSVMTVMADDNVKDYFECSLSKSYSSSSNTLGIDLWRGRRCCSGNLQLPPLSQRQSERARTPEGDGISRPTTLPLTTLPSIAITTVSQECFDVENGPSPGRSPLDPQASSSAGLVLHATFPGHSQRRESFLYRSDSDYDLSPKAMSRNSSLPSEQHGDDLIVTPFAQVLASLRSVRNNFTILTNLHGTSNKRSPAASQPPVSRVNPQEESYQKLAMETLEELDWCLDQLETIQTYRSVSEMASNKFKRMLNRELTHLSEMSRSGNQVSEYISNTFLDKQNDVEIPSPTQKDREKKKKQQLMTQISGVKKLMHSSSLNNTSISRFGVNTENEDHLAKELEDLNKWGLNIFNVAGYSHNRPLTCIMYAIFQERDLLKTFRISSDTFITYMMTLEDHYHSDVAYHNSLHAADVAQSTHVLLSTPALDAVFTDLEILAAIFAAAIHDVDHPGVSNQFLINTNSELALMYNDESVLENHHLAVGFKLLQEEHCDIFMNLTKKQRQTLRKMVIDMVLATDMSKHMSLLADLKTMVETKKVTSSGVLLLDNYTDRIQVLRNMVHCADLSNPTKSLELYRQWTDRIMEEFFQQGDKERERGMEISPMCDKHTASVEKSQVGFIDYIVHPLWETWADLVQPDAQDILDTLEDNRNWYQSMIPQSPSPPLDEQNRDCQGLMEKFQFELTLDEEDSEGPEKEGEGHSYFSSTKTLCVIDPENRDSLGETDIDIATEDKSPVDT
Chain of Ubiquitin carboxyl-terminal hydrolase 1 (Homo sapiens) (O94782 whole entry, looked up): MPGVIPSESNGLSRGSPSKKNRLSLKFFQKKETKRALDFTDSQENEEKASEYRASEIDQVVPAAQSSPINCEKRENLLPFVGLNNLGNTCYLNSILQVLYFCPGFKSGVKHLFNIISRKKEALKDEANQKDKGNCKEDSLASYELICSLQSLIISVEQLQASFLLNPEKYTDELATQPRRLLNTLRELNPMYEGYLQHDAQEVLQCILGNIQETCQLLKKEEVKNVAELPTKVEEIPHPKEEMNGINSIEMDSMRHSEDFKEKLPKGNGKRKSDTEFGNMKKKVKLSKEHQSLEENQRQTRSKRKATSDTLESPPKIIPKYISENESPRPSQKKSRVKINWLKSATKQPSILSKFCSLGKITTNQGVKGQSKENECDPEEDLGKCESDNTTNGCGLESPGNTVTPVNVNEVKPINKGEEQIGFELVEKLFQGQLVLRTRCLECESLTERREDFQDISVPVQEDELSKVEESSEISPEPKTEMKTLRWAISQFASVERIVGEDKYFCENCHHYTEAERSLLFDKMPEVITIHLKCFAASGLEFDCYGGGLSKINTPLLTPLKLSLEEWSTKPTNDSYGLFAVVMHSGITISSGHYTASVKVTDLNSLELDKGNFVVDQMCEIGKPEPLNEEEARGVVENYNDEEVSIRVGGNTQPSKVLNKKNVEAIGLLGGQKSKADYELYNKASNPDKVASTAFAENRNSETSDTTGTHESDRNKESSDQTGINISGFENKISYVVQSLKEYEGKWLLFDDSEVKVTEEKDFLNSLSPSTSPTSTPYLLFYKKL

With COc1ccc2c3c([nH]c2c1)C(C)=NCC3 the outcome [1] was “inactive”, the Potency [2] was 794 nM (active) and 251 nM (active) and the Potency [3] was > 20.6 µM (inactive) and > 46 µM (inactive). The Potency [4] was > 20.6 µM (inactive) and > 46 µM (inactive), the outcome [5] was “inactive” and the Potency [6] was “inactive”. The Potency [7] was “inactive”, the Potency [8] was “inactive” and the Potency [9] was 3.98 µM (active). The Potency [10] was “inactive”, the Potency [11] was 10 µM (active) and the outcome [12] was “inactive”. For the same compound, the activity change, negative = inhibition ([13]; at 25.7 µM (top of the series)) was 1.66% (inactive), the max response ([13]; measured here: cell count channel max response) was 0.146% and the max response ([13]; measured here: lipid channel max response) was 2.64%. For the same compound, the Potency [14] was “inactive”, the Potency [15] was “inactive” and the Potency [16] was 21.2 µM (active). The Potency [17] was “inactive”, the Potency [18] was “inactive” and the Potency [19] was “inactive”. For the same compound, the Potency [20] was “inactive”, the Potency [21] was “inactive” and the Potency [22] was “inactive”. For the same compound, the Potency [23] was “inactive”.
